These results are taken from PubChem BioAssay (NCATS).

Inconclusive results are not listed. Where a call stands in place of a potency, no number is given. The source made the active and inactive calls. Calls come from the whole dose curve; as a rule, active = well fitted inhibition curve with a large enough effect; inconclusive = small, poorly fitted or top-dose-only effect; inactive = flat fitted curve, though single readings scatter.
Potency is the fitted concentration of half-maximal effect.

In one test the test system is MKL-2. Nature of the test: qHTS assay to identify novel small-molecules to repurpose for Merkel cell carcinoma treatment (AID 1296009). Note: nearly all actives have a fitted effect of over 60% in size. Conditions: MCC and control cell lines, CellTiter-Glo viability, 72 h; series mostly up to 46 µM. The procedure, abridged:
(§1)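 72 hr, 37 degree celsius; NPC 8-pt / MIPE 11-pt dose response; compound pinned in DMSO; CellTiter-Glo, 10 min RT, luminescence; normalized to no-cell and DMSO controls.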
On the technique in general: In qHTS, concentration-response curves come from the screen itself.
As for `COC(=O)[C@@H]1[C@H]2C[C@H]3c4[nH]c5ccccc5c4CCN3C[C@@H]2CC[C@@H]1O`, the Potency result was “inactive”.

As to `CCCCCN(C)CCC(O)(P(=O)(O)O)P(=O)(O)O`, the Potency entry was “inactive”.

In the case of `NC1=N[C@@]2(c3cc(NC(=O)c4ccc(F)cn4)ccc3F)COC[C@@H]2CS1`, the Potency result is “inactive”.

With `CCC(CC)[C@H](NC(C)=O)[C@@H]1[C@H](O)[C@@H](C(=O)O)C[C@@H]1N=C(N)N`, the Potency entry is “inactive”.

For `Cn1c(N2CCCCS2(=O)=O)nc(C(=O)NCc2ccc(F)cc2)c(O)c1=O`, the Potency entry was “inactive”.

As for `CCC(=O)O[C@]1(C(=O)CO)CC[C@H]2[C@@H]3CCC4=CC(=O)CC[C@]4(C)[C@@H]3CC[C@@]21C`, the Potency result is “inactive”.

Consider `CC1CCC(C(=O)N(c2cc(C#CC(C)(C)C)sc2C(=O)O)C2CCC(O)CC2)CC1` (stereo not drawn), for which the Potency entry was “inactive”.

As to `CCCNC(=O)NS(=O)(=O)c1ccc(Cl)cc1`, the Potency result is “inactive”.

Take `Cc1c(O)cccc1C(=O)N[C@@H](CSc1ccccc1)[C@H](O)CN1C[C@H]2CCCC[C@@H]2C[C@@H]1C(=O)NC(C)(C)C`: the Potency result is “inactive”.

With `COc1cc(O)c2c(c1)C(=O)c1cc(C)cc(O)c1C2=O`, the Potency result was “inactive”.

For `COc1ccc(-c2coc3cc(O)cc(O)c3c2=O)cc1`, the Potency entry is “inactive”.

Regarding `CCN(CC)CCNC(=O)c1ccc(N)cc1`, the Potency result is “inactive”.

Consider `CC(=Cc1ccccc1)C=C1SC(=S)N(CC(=O)O)C1=O`, for which the Potency entry is “inactive”.

For `Clc1ccc(C(c2ccc(Cl)cc2)n2cc[n+](CC(OCc3ccc(Cl)cc3Cl)c3ccc(Cl)cc3Cl)c2)cc1` (stereo not drawn), the Potency was 10.5 µM (active).

Regarding `Cc1ccc(Nc2cc(-c3cccc(N4C(=O)c5ccccc5C4=O)c3)ncn2)cc1NS(C)(=O)=O`, the Potency result is “inactive”.

On to `Cc1cccc(C)c1OCC(C)N` (stereo not drawn), for which the Potency result is “inactive”.

As for `COc1ccc(-c2cc(=O)c3c(O)cc(O)cc3o2)cc1O`, the Potency result was “inactive”.

In the case of `NC(=O)NN=Cc1ccc([N+](=O)[O-])o1`, the Potency result was “inactive”.

For the compound `CCOC(=O)C1=C(N)Oc2ccc(Br)cc2C1C(C#N)C(=O)OCC` (stereo not drawn), the Potency entry was “inactive”.

Regarding `O=C(O)c1cc(-c2ccccc2)nc2ccccc12`, the Potency result was “inactive”.

With `O=c1cc(-c2cccc3c2Sc2ccccc2S3)oc(N2CCOCC2)c1`, the Potency entry was “inactive”.

With `CCOC1OC(=O)C[C@H]1NC(=O)[C@@H]1CCCN1C(=O)[C@@H](NC(=O)c1ccc(N)c(Cl)c1)C(C)(C)C` (stereo partly drawn), the Potency result is “inactive”.

As to `CC#CCn1c(N2CCC[C@@H](N)C2)nc2c1c(=O)n(Cc1nc(C)c3ccccc3n1)c(=O)n2C`, the Potency entry was “inactive”.

With `OC[C@H]1O[C@@H](n2cnc3c2NC=NC[C@@H]3O)C[C@H]1O`, the Potency result is “inactive”.

As to `NC(N)=Nc1nc(CSCC/C(N)=N/S(N)(=O)=O)cs1`, the Potency result is “inactive”.

Turning to `CN(C)CCC=C1c2ccccc2COc2ccc(CC(=O)O)cc21`, the Potency result was “inactive”.

As for `COc1ccccc1N1CCN(CCCNc2cc(=O)n(C)c(=O)n2C)CC1`, the Potency entry was “inactive”.

On to `CON=C(C(=O)N[C@@H]1C(=O)N2C(C(=O)OCOC(=O)C(C)(C)C)=C(C=Cc3scnc3C)CS[C@H]12)c1csc(N)n1`, for which the Potency entry is “inactive”.

Consider `COc1cccc(-c2cc(=O)c3ccccc3o2)c1N`, for which the Potency result is “inactive”.

On to `Cc1ccc([C@@H]2O[C@H](CO)[C@@H](O)[C@H](O)[C@@H]2O)cc1Cc1ccc(-c2ccc(F)cc2)s1`, for which the Potency result is “inactive”.

Consider `O=C(OCC#CCSc1nnc(-c2cccc3ccccc23)o1)c1cc2ccccc2s1`, for which the Potency result is “inactive”.

The test system of another test is NIH3T3. The description is as above. The note with it: MCC and control cell lines, CellTiter-Glo viability, 72 h; at 44.8 µM (top of the series) unless noted. The procedure, abridged: as §1
With `COC(=O)[C@@H]1[C@H]2C[C@H]3c4[nH]c5ccccc5c4CCN3C[C@@H]2CC[C@@H]1O`, the compound was called inactive.

For `CCCCCN(C)CCC(O)(P(=O)(O)O)P(=O)(O)O`, the call was inactive.

Turning to `CCC(CC)[C@H](NC(C)=O)[C@@H]1[C@H](O)[C@@H](C(=O)O)C[C@@H]1N=C(N)N`, the outcome was inactive.

In the case of `Cn1c(N2CCCCS2(=O)=O)nc(C(=O)NCc2ccc(F)cc2)c(O)c1=O`, the compound was called inactive.

As for `CCC(=O)O[C@]1(C(=O)CO)CC[C@H]2[C@@H]3CCC4=CC(=O)CC[C@]4(C)[C@@H]3CC[C@@]21C`, the compound was called inactive.

As to `CC1CCC(C(=O)N(c2cc(C#CC(C)(C)C)sc2C(=O)O)C2CCC(O)CC2)CC1` (stereo not drawn), the compound was classed as inactive.

Regarding `CCCNC(=O)NS(=O)(=O)c1ccc(Cl)cc1`, the result was inactive.

On to `COc1cc(O)c2c(c1)C(=O)c1cc(C)cc(O)c1C2=O`, for which the outcome is “inactive [at 17.4 µM]”.

Take `COc1ccc(-c2coc3cc(O)cc(O)c3c2=O)cc1`: the result was inactive.

With `CCN(CC)CCNC(=O)c1ccc(N)cc1`, the call was inactive.

In the case of `CC(=Cc1ccccc1)C=C1SC(=S)N(CC(=O)O)C1=O`, the outcome was inactive.

Take `Cc1ccc(Nc2cc(-c3cccc(N4C(=O)c5ccccc5C4=O)c3)ncn2)cc1NS(C)(=O)=O`: the call was inactive.

Regarding `Cc1cccc(C)c1OCC(C)N` (stereo not drawn), the outcome was inactive.

On to `NC(=O)NN=Cc1ccc([N+](=O)[O-])o1`, for which the outcome was inactive.

As for `CCOC(=O)C1=C(N)Oc2ccc(Br)cc2C1C(C#N)C(=O)OCC` (stereo not drawn), the result was inactive.

Turning to `O=C(O)c1cc(-c2ccccc2)nc2ccccc12`, the outcome was inactive.

With `O=c1cc(-c2cccc3c2Sc2ccccc2S3)oc(N2CCOCC2)c1`, the compound was classed as inactive.

On to `CCOC1OC(=O)C[C@H]1NC(=O)[C@@H]1CCCN1C(=O)[C@@H](NC(=O)c1ccc(N)c(Cl)c1)C(C)(C)C` (stereo partly drawn), for which the call was inactive.

As for `CC#CCn1c(N2CCC[C@@H](N)C2)nc2c1c(=O)n(Cc1nc(C)c3ccccc3n1)c(=O)n2C`, the compound was classed as inactive.

Regarding `OC[C@H]1O[C@@H](n2cnc3c2NC=NC[C@@H]3O)C[C@H]1O`, the call was inactive.

As for `NC(N)=Nc1nc(CSCC/C(N)=N/S(N)(=O)=O)cs1`, the compound was called inactive.

For the compound `CN(C)CCC=C1c2ccccc2COc2ccc(CC(=O)O)cc21`, the outcome was inactive.

As to `COc1ccccc1N1CCN(CCCNc2cc(=O)n(C)c(=O)n2C)CC1`, the outcome was inactive.

Regarding `CON=C(C(=O)N[C@@H]1C(=O)N2C(C(=O)OCOC(=O)C(C)(C)C)=C(C=Cc3scnc3C)CS[C@H]12)c1csc(N)n1`, the call was inactive.

Consider `COc1cccc(-c2cc(=O)c3ccccc3o2)c1N`, for which the call was inactive.

With `Cc1ccc([C@@H]2O[C@H](CO)[C@@H](O)[C@H](O)[C@@H]2O)cc1Cc1ccc(-c2ccc(F)cc2)s1`, the outcome was inactive.

In the case of `O=C(OCC#CCSc1nnc(-c2cccc3ccccc23)o1)c1cc2ccccc2s1`, the outcome was inactive.
